Measurements taken from PubChem BioAssay.
Results with a measured potency or affinity are listed apart. Active and inactive are the calls of the source.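 Rule for the calls, unless noted: active = earlier screen potentiator hit that boosts the TRPC4 ion channel at some dose, with a dose response; inactive = no potentiation, no dose response, or not a prior hit.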

biological target: Short transient receptor potential channel 4 (Mus musculus) (UniProt Q9QUQ5); test: potentiation of DAMGO-evoked TRPC4 calcium signal – cell-based, HEK293 TRPC4/mu-opioid, Fluo-4 calcium, EC20 DAMGO, dose response (AID 434941); conditions: HEK293 TRPC4/mu-opioid cells, Fluo-4 calcium fluorescence; series mostly up to 20 µM;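 note: calcium entry triggered by an EC20 dose of DAMGO at the co-expressed mu-opioid receptor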
Sequence (Q9QUQ5 whole entry, looked up): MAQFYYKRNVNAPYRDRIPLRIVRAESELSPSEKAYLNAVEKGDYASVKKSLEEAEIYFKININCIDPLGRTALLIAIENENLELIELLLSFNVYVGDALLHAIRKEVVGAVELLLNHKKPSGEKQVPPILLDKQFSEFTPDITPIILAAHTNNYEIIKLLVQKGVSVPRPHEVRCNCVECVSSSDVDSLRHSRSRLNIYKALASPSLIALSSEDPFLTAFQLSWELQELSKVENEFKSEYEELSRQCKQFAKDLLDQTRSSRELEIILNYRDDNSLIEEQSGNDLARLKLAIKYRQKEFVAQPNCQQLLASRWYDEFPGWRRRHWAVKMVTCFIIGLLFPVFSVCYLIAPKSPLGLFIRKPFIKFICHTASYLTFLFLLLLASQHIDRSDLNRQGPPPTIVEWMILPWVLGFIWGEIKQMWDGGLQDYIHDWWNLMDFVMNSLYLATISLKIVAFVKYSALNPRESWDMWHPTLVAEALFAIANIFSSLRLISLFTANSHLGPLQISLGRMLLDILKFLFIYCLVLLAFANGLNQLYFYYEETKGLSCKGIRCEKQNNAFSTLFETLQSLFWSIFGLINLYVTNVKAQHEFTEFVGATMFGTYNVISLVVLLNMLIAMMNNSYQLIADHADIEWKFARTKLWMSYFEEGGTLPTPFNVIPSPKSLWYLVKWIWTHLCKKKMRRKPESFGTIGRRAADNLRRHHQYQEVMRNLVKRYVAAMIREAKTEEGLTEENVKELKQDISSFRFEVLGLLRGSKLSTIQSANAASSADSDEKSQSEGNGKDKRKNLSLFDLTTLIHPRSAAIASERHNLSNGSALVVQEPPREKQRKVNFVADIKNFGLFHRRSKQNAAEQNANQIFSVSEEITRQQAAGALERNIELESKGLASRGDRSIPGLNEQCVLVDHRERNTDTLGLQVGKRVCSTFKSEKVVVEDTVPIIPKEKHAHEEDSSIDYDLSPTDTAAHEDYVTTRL

outcome, inactive:
Cc1cc(-c2ccc(C)c(S(=O)(=O)NCCCN(Cc3ccccc3)C(C)C)c2)on1, CCc1nc(NCCc2ccccn2)c2nnn(Cc3ccccc3F)c2n1, Cc1sc2ncnc(NCC(C)(C)N3CCOCC3)c2c1C, Cc1ccc(N2CCN(c3ccc(NCc4nc5ccccc5n4C)cc3)CC2)cc1, COc1ccc(C(CNC(=O)CN2C(=O)NC3(CCCC3)C2=O)N(C)C)cc1 (stereo not given), Cc1cccc(NC(=S)NCC(c2cccnc2)N(C)C)c1C (stereo not given), Cc1ccccc1OCC(=O)NNC(=S)NC(=O)c1ccco1, Cc1ccc(Sc2cc(C(=O)NCCN(C)C)c3ccccc3n2)cc1, O=C(O)c1ccc(-c2ccc(/C=c3/sc4nc5ccccc5n4c3=O)o2)cc1Cl, Cc1ccccc1C(=O)NNC(=S)NC(=O)c1ccccc1, CN(C)C(CNC(=O)c1ccc2ccccc2n1)c1ccccc1 (stereo not given), Cc1cc(NC(=O)CN2CCc3ccccc3C2)nc2c1c(=O)oc1ccccc12, Cn1c(CN2CCN(c3cccc(Cl)c3)CC2)nc2ccccc21, CN(C)C(CNC(=O)c1cnc(Cl)c(Cl)c1)c1ccccc1 (stereo not given), Cc1ccc(Cl)cc1NC(=O)CNCC(c1ccccc1)N(C)C (stereo not given), CN(C)CCCN(C(=O)c1ccc(S(=O)(=O)N2CCOCC2)cc1)c1nc2ccc(F)cc2s1, CN(C)CCN(C(=O)c1cccc2ccccc12)c1nc2cc3c(cc2s1)OCO3, Cc1ccc2c(C)c(C(=O)N(Cc3cccs3)C3CCS(=O)(=O)C3)oc2c1 (stereo not given), CCN1CCN(c2c(Cl)cccc2NC(=O)c2ccc3nsnc3c2)CC1, O=C(C1CCCN(Cc2ccncc2)C1)N1CCc2ccccc2C1 (stereo not given), CCN(c1ccccc1)S(=O)(=O)c1ccc(C(=O)N(CCCN(C)C)c2nc3cc4c(cc3s2)OCO4)cc1, CC1CCCN(CCCNC(=O)c2ccc3c(c2)N(Cc2ccccc2F)C(=O)c2ccccc2S3(=O)=O)C1 (stereo not given), O=C(Nc1nnc(-c2ccccc2Cl)o1)c1nc2ccccc2s1, COc1ccc(C(=O)NC(=S)NNC(=O)CCc2ccccc2)cc1, Cc1cc(-c2nn(-c3ccccc3F)cc2CNCCc2cnc[nH]2)c(C)s1, Cc1ccc(C(=O)NC(=S)NNC(=O)c2ccccc2)cc1, Cc1csc2c(N3CCN(C(=O)NC(C)(C)C)CC3)ncnc12, COC(=O)[C@@]1(Cc2ccc(F)cc2)[C@H]2c3cc(C(=O)N(C)C)n(CCc4ccccn4)c3C[C@H]2CN1C(=O)c1ccccc1, CN(CCc1ccccn1)C(=O)CC1C(=O)NCCN1Cc1ccccc1C(F)(F)F (stereo not given), COc1cc(/C=C/C(=O)c2ccc3c(c2)OCO3)cc(Cl)c1O, CCn1c(N2CCN(C(=O)Nc3ccc(F)cc3)CC2)nc2ccccc21, O=S(=O)(c1ccccc1)c1nnn2c1nc(NC1CCN(Cc3ccccc3)CC1)c1cc(Cl)ccc12, CCOC(=O)c1oc2ccc(OC)cc2c1NC(=O)CN1CCN(C)CC1, C=CCn1c(CCNC(=O)C(C)(C)C)nc2ccccc21, CCOC(=O)C1(CCOc2ccccc2)CCN(Cc2ccc3c(c2)OCCO3)CC1, Cc1cc(C)n(-c2nc(SCCN(C)C)c3c4c(sc3n2)CCCC4)n1, COc1cc(OC)cc(C(=O)NC2CCCN(Cc3ccc(Cl)cc3)C2)c1 (stereo not given), CN(C)C(CNC(=O)CCc1c[nH]c2ccccc12)c1ccccc1 (stereo not given), CCCCN(CC)CCCNC(=O)Cn1nc(Cc2ccncc2)c2ccccc2c1=O, COC(=O)C1=C(C)N(Cc2ccccc2)C(=NCCc2ccccn2)N[C@H]1c1cccc(F)c1

biological target: Short transient receptor potential channel 4 (Mus musculus) (UniProt Q9QUQ5); test: block of DAMGO-driven TRPC4 calcium entry – cell-based, HEK293 TRPC4/mu-opioid, Fluo-4 calcium, dose response (AID 434942;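 active = primary screen inhibitor hit that blocks the TRPC4 channel at some tested dose, yielding a dose curve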); conditions: HEK293 TRPC4/mu-opioid cells, DAMGO-evoked Fluo-4 calcium ratio; series mostly up to 20 µM

outcome, inactive:
Cc1cc(-c2ccc(C)c(S(=O)(=O)NCCCN(Cc3ccccc3)C(C)C)c2)on1, CCc1nc(NCCc2ccccn2)c2nnn(Cc3ccccc3F)c2n1, Cc1sc2ncnc(NCC(C)(C)N3CCOCC3)c2c1C, Cc1ccc(N2CCN(c3ccc(NCc4nc5ccccc5n4C)cc3)CC2)cc1, COc1ccc(C(CNC(=O)CN2C(=O)NC3(CCCC3)C2=O)N(C)C)cc1 (stereo not given), Cc1cccc(NC(=S)NCC(c2cccnc2)N(C)C)c1C (stereo not given), Cc1ccccc1OCC(=O)NNC(=S)NC(=O)c1ccco1, Cc1ccc(Sc2cc(C(=O)NCCN(C)C)c3ccccc3n2)cc1, O=C(O)c1ccc(-c2ccc(/C=c3/sc4nc5ccccc5n4c3=O)o2)cc1Cl, Cc1ccccc1C(=O)NNC(=S)NC(=O)c1ccccc1, CN(C)C(CNC(=O)c1ccc2ccccc2n1)c1ccccc1 (stereo not given), Cc1cc(NC(=O)CN2CCc3ccccc3C2)nc2c1c(=O)oc1ccccc12, Cn1c(CN2CCN(c3cccc(Cl)c3)CC2)nc2ccccc21, CN(C)C(CNC(=O)c1cnc(Cl)c(Cl)c1)c1ccccc1 (stereo not given), Cc1ccc(Cl)cc1NC(=O)CNCC(c1ccccc1)N(C)C (stereo not given), CN(C)CCCN(C(=O)c1ccc(S(=O)(=O)N2CCOCC2)cc1)c1nc2ccc(F)cc2s1, CN(C)CCN(C(=O)c1cccc2ccccc12)c1nc2cc3c(cc2s1)OCO3, Cc1ccc2c(C)c(C(=O)N(Cc3cccs3)C3CCS(=O)(=O)C3)oc2c1 (stereo not given), CCN1CCN(c2c(Cl)cccc2NC(=O)c2ccc3nsnc3c2)CC1, O=C(C1CCCN(Cc2ccncc2)C1)N1CCc2ccccc2C1 (stereo not given), CCN(c1ccccc1)S(=O)(=O)c1ccc(C(=O)N(CCCN(C)C)c2nc3cc4c(cc3s2)OCO4)cc1, CC1CCCN(CCCNC(=O)c2ccc3c(c2)N(Cc2ccccc2F)C(=O)c2ccccc2S3(=O)=O)C1 (stereo not given), O=C(Nc1nnc(-c2ccccc2Cl)o1)c1nc2ccccc2s1, COc1ccc(C(=O)NC(=S)NNC(=O)CCc2ccccc2)cc1, Cc1cc(-c2nn(-c3ccccc3F)cc2CNCCc2cnc[nH]2)c(C)s1, Cc1ccc(C(=O)NC(=S)NNC(=O)c2ccccc2)cc1, Cc1csc2c(N3CCN(C(=O)NC(C)(C)C)CC3)ncnc12, COC(=O)[C@@]1(Cc2ccc(F)cc2)[C@H]2c3cc(C(=O)N(C)C)n(CCc4ccccn4)c3C[C@H]2CN1C(=O)c1ccccc1, CN(CCc1ccccn1)C(=O)CC1C(=O)NCCN1Cc1ccccc1C(F)(F)F (stereo not given), COc1cc(/C=C/C(=O)c2ccc3c(c2)OCO3)cc(Cl)c1O, CCn1c(N2CCN(C(=O)Nc3ccc(F)cc3)CC2)nc2ccccc21, O=S(=O)(c1ccccc1)c1nnn2c1nc(NC1CCN(Cc3ccccc3)CC1)c1cc(Cl)ccc12, CCOC(=O)c1oc2ccc(OC)cc2c1NC(=O)CN1CCN(C)CC1, C=CCn1c(CCNC(=O)C(C)(C)C)nc2ccccc21, CCOC(=O)C1(CCOc2ccccc2)CCN(Cc2ccc3c(c2)OCCO3)CC1, Cc1cc(C)n(-c2nc(SCCN(C)C)c3c4c(sc3n2)CCCC4)n1, COc1cc(OC)cc(C(=O)NC2CCCN(Cc3ccc(Cl)cc3)C2)c1 (stereo not given), CN(C)C(CNC(=O)CCc1c[nH]c2ccccc12)c1ccccc1 (stereo not given), CCCCN(CC)CCCNC(=O)Cn1nc(Cc2ccncc2)c2ccccc2c1=O, COC(=O)C1=C(C)N(Cc2ccccc2)C(=NCCc2ccccn2)N[C@H]1c1cccc(F)c1
